PubChem BioAssay (Tox21)
Records with an inconclusive call do not appear. The source made the active and inactive calls. Unless noted, the call rests on the fitted dose curve.

Assays:
[1] = Nuclear factor erythroid 2-related factor 2/antioxidant responsive element (Nrf2/ARE) small molecule agonists: qHTS cell viability counter screen in human keratinocytes (AID 1919968; active means well fitted curve in the direction sought with a large enough effect in the repeat runs; an effect the other way counts as inactive or inconclusive; further: nearly all actives have a fitted effect of over 55% in size; further: potency means the concentration at half of the fitted maximal effect)
Method in brief: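 Parallel cytotoxicity read: KeratinoSens HaCaT cells, compound treatment 23 h, viability by CellTiter-Fluor fluorescence 1 h post-reagent.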

[2] = Nuclear factor erythroid 2-related factor 2/antioxidant responsive element (Nrf2/ARE) small molecule agonists: luciferase reporter gene qHTS assay in human keratinocytes (AID 1919969); further: nearly all actives have a fitted effect of over 35% in size; further: potency means the concentration at half of the fitted maximal effect
[3] = molecular target: Gonadotropin-releasing hormone receptor (Homo sapiens) (UniProt P30968); assay: Human gonadotropin-releasing hormone receptor (GnRHR) small molecule agonists, calcium flux assay in GnRHR-HEK293 cells (AID 1920063); further: nearly all actives have a fitted effect of over 35% in size
Sequence of Gonadotropin-releasing hormone receptor (Homo sapiens) (P30968 whole entry, looked up): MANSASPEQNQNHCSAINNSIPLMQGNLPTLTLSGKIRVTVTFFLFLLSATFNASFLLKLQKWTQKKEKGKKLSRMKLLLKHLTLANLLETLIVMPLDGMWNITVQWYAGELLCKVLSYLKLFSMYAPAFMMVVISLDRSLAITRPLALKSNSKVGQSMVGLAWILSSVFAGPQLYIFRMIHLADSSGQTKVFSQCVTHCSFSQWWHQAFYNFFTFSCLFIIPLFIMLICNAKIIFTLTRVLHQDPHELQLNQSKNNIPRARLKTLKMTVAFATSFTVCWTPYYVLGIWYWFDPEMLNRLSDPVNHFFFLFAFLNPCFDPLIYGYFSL
Method in brief: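 Calcium flux, agonist mode, human GnRHR stably integrated in HEK293; dye 1 h at 37 C before compound; Ex/Em=480/540 kinetic read, 3 min; 15 concentrations, triplicate.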

[4] = molecular target: KiSS-1 receptor (Homo sapiens) (UniProt Q969F8); assay: Human kisspeptin (KISS1R) small molecule agonists, calcium flux assay in KISS1R-HEK293 cells (AID 1920064; active means well fitted curve in the direction sought with a large enough effect in the repeat runs; an effect the other way counts as inactive or inconclusive)
Sequence of KiSS-1 receptor (Homo sapiens) (Q969F8 whole entry, looked up): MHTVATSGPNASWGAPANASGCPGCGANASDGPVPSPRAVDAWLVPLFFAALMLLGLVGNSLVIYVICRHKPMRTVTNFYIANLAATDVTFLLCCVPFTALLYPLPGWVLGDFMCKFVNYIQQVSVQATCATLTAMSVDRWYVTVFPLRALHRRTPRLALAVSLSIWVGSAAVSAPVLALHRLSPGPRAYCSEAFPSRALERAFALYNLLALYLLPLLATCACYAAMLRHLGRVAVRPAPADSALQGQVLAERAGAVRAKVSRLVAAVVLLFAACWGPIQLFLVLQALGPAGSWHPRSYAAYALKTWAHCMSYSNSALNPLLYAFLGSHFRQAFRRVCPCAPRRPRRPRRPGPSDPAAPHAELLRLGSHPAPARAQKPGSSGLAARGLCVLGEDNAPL
Method in brief: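 Triplicate 15-concentration series were applied to dye-loaded human KISS1R HEK293 cells, and agonist-evoked calcium fluorescence was captured for 3 min.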

[5] = G protein-coupled receptor (GPCR) small molecule agonists, calcium flux assay: HEK293 wild type cell line counter screen (AID 1920065)
Method in brief: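 Non-specific calcium responders were flagged by adding DMSO-dissolved compounds to dye-loaded cells and reading 480/540 nm fluorescence each second for 3 min; ATP served as positive control.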

[6] = p53 small molecule agonists, cell-based qHTS assay with rat liver microsomes (AID 1963578)
Method in brief: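 Compound in DMSO added to p53RE-bla cells 5 h post-plating; rat microsomes/NADPH 0.5 mg/mL final; 16 h, 37 C; LiveBLAzer 2 h RT.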

[7] = p53 small molecule agonists, cell-based qHTS assay with human liver microsomes: qHTS cell viability counter screen (AID 1963579); further: nearly all actives have a fitted effect of over 45% in size; further: potency means the concentration at half of the fitted maximal effect
Method in brief: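 HLM-supplemented (0.5 mg/mL final) and NADPH-supplemented (0.5 mg/mL final) p53RE-bla cultures, 4,000 cells per well, were dosed with compounds in DMSO for 16 h at 37 C; luminescent ATP detection (CellTiter-Glo, 30 min, room temperature) quantified surviving cells.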

[8] = p53 small molecule agonists, cell-based qHTS assay with rat liver microsomes: qHTS cell viability counter screen (AID 1963580); further: nearly all actives have a fitted effect of over 45% in size; further: potency means the concentration at half of the fitted maximal effect
Method in brief: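 Cytotoxicity counter screen: intracellular ATP read by CellTiter-Glo luminescence in the p53 reporter wells. HCT-116 p53RE-bla cells were treated for 16 h at 37 C alongside rat liver microsomes and NADPH, each 0.5 mg/mL final.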

[9] = molecular target: 5-hydroxytryptamine receptor 2A (Homo sapiens) (UniProt P28223); assay: 5-hydroxytryptamine receptor 2A (HTR2A) small molecule antagonists, cell-based qHTS assay (AID 1963586); further: nearly all actives have a fitted effect of over 45% in size; further: potency means the concentration at half of the fitted maximal effect
Sequence of 5-hydroxytryptamine receptor 2A (Homo sapiens) (P28223 whole entry, looked up): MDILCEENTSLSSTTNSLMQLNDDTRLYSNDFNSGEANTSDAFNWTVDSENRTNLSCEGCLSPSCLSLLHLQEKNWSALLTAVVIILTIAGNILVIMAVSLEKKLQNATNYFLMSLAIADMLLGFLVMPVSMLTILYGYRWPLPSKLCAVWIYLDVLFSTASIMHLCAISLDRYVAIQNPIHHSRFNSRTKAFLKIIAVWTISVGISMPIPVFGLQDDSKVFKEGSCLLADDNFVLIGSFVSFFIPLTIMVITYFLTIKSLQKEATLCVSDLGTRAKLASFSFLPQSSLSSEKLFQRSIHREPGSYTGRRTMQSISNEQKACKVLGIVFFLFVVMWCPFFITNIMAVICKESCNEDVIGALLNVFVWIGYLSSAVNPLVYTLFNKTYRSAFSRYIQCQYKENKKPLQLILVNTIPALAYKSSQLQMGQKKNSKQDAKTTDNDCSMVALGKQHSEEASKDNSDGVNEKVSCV
Method in brief: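 CHO cells stably expressing human HTR2A were plated for 18 h at 37 C, then loaded with calcium dye for 1 h. Compounds were preincubated 5 min at room temperature before DOI (4 nM solution) was added. Kinetic fluorescence was read for 3 min.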

[10] = molecular target: 5-hydroxytryptamine receptor 2A (Homo sapiens) (UniProt P28223); assay: 5-hydroxytryptamine receptor 2A (HTR2A) small molecule agonists, cell-based qHTS assay (AID 1963587); further: nearly all actives have a fitted effect of over 30% in size
Method in brief: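 Kinetic calcium-flux fluorescence (2 min, 1 sec intervals) after compound addition in agonist mode. HTR2A-CHO cells were cultured 18 h, then dye-loaded 1 h at 37 C.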

[11] = molecular target: Muscarinic acetylcholine receptor M1 (Homo sapiens) (UniProt P11229); assay: Cholinergic receptor muscarinic 1 (CHRM1) small molecule antagonists, cell-based qHTS assay (AID 1963588); further: nearly all actives have a fitted effect of over 40% in size; further: potency means the concentration at half of the fitted maximal effect
Sequence of Muscarinic acetylcholine receptor M1 (Homo sapiens) (P11229 whole entry, looked up): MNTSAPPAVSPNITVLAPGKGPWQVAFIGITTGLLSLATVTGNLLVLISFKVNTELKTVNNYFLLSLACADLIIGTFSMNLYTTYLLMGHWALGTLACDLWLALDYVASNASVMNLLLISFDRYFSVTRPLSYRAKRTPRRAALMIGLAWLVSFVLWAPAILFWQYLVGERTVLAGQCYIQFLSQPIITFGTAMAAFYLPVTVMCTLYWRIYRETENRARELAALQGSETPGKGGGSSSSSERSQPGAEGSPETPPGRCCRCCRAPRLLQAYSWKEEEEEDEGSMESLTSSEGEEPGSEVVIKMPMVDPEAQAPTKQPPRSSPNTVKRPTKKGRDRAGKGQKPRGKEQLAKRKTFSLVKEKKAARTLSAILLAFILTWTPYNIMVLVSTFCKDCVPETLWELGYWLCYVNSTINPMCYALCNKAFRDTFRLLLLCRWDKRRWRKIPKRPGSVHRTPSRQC
Method in brief: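 Compounds were tested at 15 concentrations in three independent runs. Dye-loaded CHRM1-CHO cells were exposed 5 min at room temperature before stimulation by acetylcholine added at 50nM. Intracellular calcium was read kinetically on FDSS for 3 min.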

[12] = molecular target: Muscarinic acetylcholine receptor M1 (Homo sapiens) (UniProt P11229); assay: Cholinergic receptor muscarinic 1 (CHRM1) small molecule agonists, cell-based qHTS assay (AID 1963589); further: nearly all actives have a fitted effect of over 35% in size; further: potency means the concentration at half of the fitted maximal effect
Method in brief: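 qHTS, 15-point titration, 3 independent runs: compounds pin-transferred onto dye-loaded CHRM1-CHO cells (human M1), calcium fluorescence followed every second to detect agonism.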

[13] = molecular target: Beta-2 adrenergic receptor (Homo sapiens) (UniProt P07550); assay: Adrenergic beta2 receptor (ADRB2) small molecule antagonists, cell-based qHTS assay (AID 1963592); further: series mostly up to about 92 µM; nearly all actives have a fitted effect of over 50% in size
Sequence of Beta-2 adrenergic receptor (Homo sapiens) (P07550 whole entry, looked up): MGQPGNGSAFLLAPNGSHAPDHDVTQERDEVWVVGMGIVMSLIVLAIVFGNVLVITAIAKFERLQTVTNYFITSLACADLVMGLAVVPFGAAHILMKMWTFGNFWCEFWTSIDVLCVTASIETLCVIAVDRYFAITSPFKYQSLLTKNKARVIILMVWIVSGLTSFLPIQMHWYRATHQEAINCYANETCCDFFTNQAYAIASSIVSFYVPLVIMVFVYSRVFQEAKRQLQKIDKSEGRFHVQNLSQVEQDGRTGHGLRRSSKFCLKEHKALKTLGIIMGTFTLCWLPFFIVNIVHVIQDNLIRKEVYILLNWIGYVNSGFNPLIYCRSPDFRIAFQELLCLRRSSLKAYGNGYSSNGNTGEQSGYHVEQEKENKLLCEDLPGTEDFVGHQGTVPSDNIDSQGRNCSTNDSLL
Method in brief: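 Assay format: CHO-ADRB2 cells, 18-20hr seeding at 37C/5% CO2, then compound plus 1nM isoproterenol agonist mix for 0.5hr RT. Homogeneous time-resolved fluorescence cAMP detection after 1hr, expressed as 665/615 nm ratio.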

[14] = molecular target: Beta-2 adrenergic receptor (Homo sapiens) (UniProt P07550); assay: Adrenergic beta2 receptor (ADRB2) small molecule agonists, cell-based qHTS assay (AID 1963593);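 further: CHO cells stably overexpressing human ADRB2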
Method in brief: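 CHO cells stably over-expressing ADRB2 were plated overnight at 37C, then dosed with compounds plus a stimulation mix containing 100uM IBMX and 25uM Ro-20-1724 for 0.5hr at room temperature. cAMP was measured by HTRF competition, 1hr.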

[15] = p53 small molecule agonists, cell-based qHTS assay (AID 1963582; active means well fitted activation curve with a large enough effect in the signal ratio in the repeat runs, not every such curve was filed as active; the % refers to the signal ratio)
Method in brief: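 Beta-lactamase reporter cells (p53RE-bla) treated with compounds for 16 h at 37 C; FRET substrate, 2 h, room temperature; fluorescence intensity.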

[16] = molecular target: D(2) dopamine receptor (Homo sapiens) (UniProt P14416); assay: Dopamine D2 receptor (DRD2) small molecule agonists, cell-based qHTS assay (AID 1963594); further: nearly all actives have a fitted effect of over 35% in size
Sequence of D(2) dopamine receptor (Homo sapiens) (P14416 whole entry, looked up): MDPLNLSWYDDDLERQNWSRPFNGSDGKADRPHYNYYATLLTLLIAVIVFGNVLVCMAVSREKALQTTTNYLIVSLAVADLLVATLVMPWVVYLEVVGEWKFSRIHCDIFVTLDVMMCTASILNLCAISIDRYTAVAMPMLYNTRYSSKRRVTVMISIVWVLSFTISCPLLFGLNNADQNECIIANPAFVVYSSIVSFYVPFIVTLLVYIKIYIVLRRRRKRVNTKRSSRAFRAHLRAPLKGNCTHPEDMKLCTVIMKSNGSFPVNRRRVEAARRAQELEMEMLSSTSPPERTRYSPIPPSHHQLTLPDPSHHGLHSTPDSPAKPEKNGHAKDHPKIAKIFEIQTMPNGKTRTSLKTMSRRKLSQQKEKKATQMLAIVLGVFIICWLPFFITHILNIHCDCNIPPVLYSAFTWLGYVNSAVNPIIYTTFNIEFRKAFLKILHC
Method in brief: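 cAMP accumulation in DRD2-HEK293 cells measured by HTRF after 1 h detection; compounds added 10 min before NKH477 (200nM […]) forskolin-analogue stimulation, 30 min at room temperature, with Ro20-1724 present at 0.1 mM final.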

[17] = molecular target: D(2) dopamine receptor (Homo sapiens) (UniProt P14416); assay: Dopamine D2 receptor (DRD2) small molecule antagonists, cell-based qHTS assay (AID 1963595; active means well fitted inhibition curve with a large enough effect in the signal ratio in the repeat runs, with a control signal flat; the % refers to the signal ratio; further: potency means the concentration at half of the fitted maximal effect)
Method in brief: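 Antagonist mode in DRD2-HEK293 cells: after compound addition with 0.1 mM Ro20-1724, cells received quinpirole (12 nM) and NKH477 (200 nM) for 30 min at room temperature; HTRF cAMP read after 1 h detection.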

[18] = p53 small molecule agonists, cell-based qHTS assay: qHTS cell viability counter screen (AID 1963581); further: nearly all actives have a fitted effect of over 45% in size
Method in brief: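 Multiplexed with the reporter read, a CellTiter-Glo step (30 min, room temperature) gauges ATP-based viability of HCT-116 p53RE-bla cells after 16 h compound incubation at 37 C.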

[19] = cAMP Responsive Elements (CRE) small molecule agonists, cell-based qHTS assay (AID 1963590); further: potency means the concentration at half of the fitted maximal effect
Method in brief: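 Quantitative HTS for CRE agonists: HEK 293T CRE-bla cells, overnight plating, 3 h compound incubation at 37 C/5% CO2, then 2 h room-temperature LiveBLAzer B/G FRET substrate loading.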

[20] = cAMP Responsive Elements (CRE) small molecule antagonists, cell-based qHTS assay (AID 1963591; active means well fitted inhibition curve with a large enough effect in the signal ratio in the repeat runs, not every such curve was filed as active; the % refers to the signal ratio)
Method in brief: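 Fluorescence intensity from cleaved LiveBLAzer B/G substrate (2 h, room temperature) quantified CRE-bla activity in HEK 293T cells exposed 3 h to compound with 0.25 uM final NKH477.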

Measured: Potency

COc1ccc2cc(S(=O)(=O)N[C@H](CC(=O)N[C@H](Cc3ccc(CN4[C@H](C)CCC[C@@H]4C)cc3)C(=O)N(C)C(C)C)c3ccc4c(c3)OCO4)ccc2c1
active: [1] 41 µM | [7] 43.3 µM | [11] 0.794 µM
not listed: [15] | [16] | [17] | [18] | [19] | [20]
inactive: all other assays above

C=C(C)C(=O)OCCOC(=O)CC(C)=O
not listed: [9] | [11] | [14] | [18] | [19] | [20]
inactive: all other assays above

CCOC(=O)NCCOc1ccc(Oc2ccccc2)cc1
active: [11] 29.8 µM
not listed: [13] | [15] | [20]
inactive: all other assays above

CSC(=O)c1cccc2nnsc12
not listed: [14] | [16] | [18] | [20]
inactive: all other assays above

C=CC(=O)[O-].C=CC(=O)[O-].[Zn+2]
not listed: [9] | [13] | [14] | [18]
inactive: all other assays above

O=C(O)c1c2ccccc2cc2ccccc12
active: [2] 48.4 µM
not listed: [18] | [19]
inactive: all other assays above

CCCCC1C(=O)N(c2ccccc2)N(c2ccc(O)cc2)C1=O (stereo not drawn)
active: [1] 21.1 µM | [2] 10.6 µM
not listed: [14] | [15] | [17] | [19] | [20]
inactive: all other assays above

O=C1NC2CCCCN2C12CCN(CCCN1c3ccccc3CCc3ccc(Cl)cc31)CC2 (stereo not drawn)
active: [1] 29.8 µM | [9] 0.0365 µM | [11] 1.3 µM | [17] 0.335 µM
not listed: [12] | [13] | [15] | [19] | [20]
inactive: all other assays above

COc1cc(-c2ccc(=O)[nH]n2)ccc1OC(F)F
active: [12] 0.0038 µM | [19] 13.3 µM
not listed: [9] | [18]
inactive: all other assays above

CC(C)(C)C(=O)c1ccccc1
not listed: [14] | [18]
inactive: all other assays above

Clc1ccc(Nc2nnc(Cc3ccncc3)c3ccccc23)cc1
active: [9] 18.3 µM | [11] 18.3 µM
not listed: [8] | [14]
inactive: all other assays above

CC(C)(C)c1cc(/C=C2\SC(=N)NC2=O)cc(C(C)(C)C)c1O
active: [1] 30.6 µM
not listed: [9] | [13] | [14] | [15] | [16] | [18] | [19] | [20]
inactive: all other assays above

CC(C)(C)CC(C)(C)c1ccccc1O
inactive: [2] | [3] | [4] | [5] | [6] | [11] | [12] | [13] | [16]
active: [1] 27.4 µM | [7] 41 µM | [8] 41 µM | [17] 61.4 µM

CC1=CC(C)C(C=O)C(C)C1 (stereo not drawn)
not listed: [18]
inactive: all other assays above
